The values that follow come from PubChem BioAssay (NCATS).

Results filed as inconclusive are left out. Entries that show only a call come without a potency. Calls of active or inactive are those of the source. Calls come from the whole dose curve; as a rule, active = well fitted curve in the direction sought with a large enough effect; inconclusive = small, poorly fitted or top-dose-only effect, or another doubt; inactive = no such curve, though single readings can be large or run the other way.
Potency is the fitted concentration of half-maximal effect.

A short description of the test: KB-8-5-11 P-gp reporter qHTS against the NCATS DSHEA and TCM libraries (AID 1919977). The settings on record: KB-8-5-11 cells; series mostly up to 26.1 µM. An excerpt:
Assay Development and Screening Technology Laboratory (ADST)
National Center for Advancing Translational Sciences (NCATS), Rockville, MD
National Institute of Health (NIH), Bethesda, Maryland
Dietary Supplements and Natural Products have minor oversight of their safety and efficacy. We assembled a collection of Dietary Supplements and Natural Products (DSNP) as well as Traditional Chinese Medicinal (TCM) Plant extracts, which were screened against an in vitro panel of assays, including a liver cytochrome p450 enzyme panel, CAR/PXR signaling pathways, and P-gp transporter assays, to assess their activity. This pipeline facilitated the interrogation of Natural Product-Drug Interaction (NaPDI) through prominent metabolizing pathways. In addition, we compared the activity profiles of the DSNP/TCM substances with those of an approved drug collection. Many of the approved drugs have well-annotated mechanisms of action (MOA) while the MOAs for most of the DSNP and TCM samples remain unknown. Based on the premise that compounds with similar activity profiles tend to share similar targets or MOA, we clustered the library activity profiles to identify overlap with the NCATS Pharmaceutical Collection to predict the MOAs of the DSNP/TCM substances. Overall, we highlight four significant bioactivity profiles (measured by p-values) as examples of this prediction. To assess broad cytotoxicity, we employed screening against a HepG2 cell line. In addition, transporter-mediated drug interactions are utilized in the characterization of DDIs using a P-glycoprotein (P-gp) assays. To profile potential P-gp activity, a differential cell viability was measured against two cell lines: a parental KB-3-1 human cervical adenocarcinoma cell line and the drug-resistant subline KB-8-5-11 that overexpresses P-gp.
To this end, we profiled both collections for potential CAR and/or PXR activity, employing a previously published 1536-well qHTS assay.
[1] Lee TD, et al. A High-Throughput Screen of a Library of Therapeutics Identifies Cytotoxic Substrates of P-glycoprotein. Mol Pharmacol. Nov 2019;96(5):629-640. doi:10.1124/mol.119.115964
PROTOCOL TABLE (as described by Inglese J, Shamu CE and Guy RK. 2007)
SEQUENCE No. (e.g., 1, 2, 3, etc.); PARAMETER (e.g., Cells, Incubation, Reagent, etc.); VALUE; DESCRIPTION.
1; Cells; 5 uL; KB-8-5-11 cells, white solid-bottom tissue treated Greiner plate.
2; Incubation; 4 hrs; 37C, 95% humidity, 5% CO2.
3; Compounds and control; 23 nL; Kalypsis pin tool (Wako USA) equipped with a 1536-well pin head to transfer to the assay plates.
4; Incubation; 72 hrs; 37C, 95% humidity, 5% CO2.
5; Reagent; 2.5 uL; CellTiter-Glo.
6; Centrifuge; 1000 RPM; 15 seconds.
7; Incubation; 30 min; room temperature.
8; Read; Luminescence; ViewLux plate reader.
NOTES (numbers refer to Sequence numbers above)
1. P-gp-overexpressing subline KB-8-5-11 were maintained in DMEM (Thermofisher catalog #11965) with 10% FBS and 1% penicillin/streptomycin at 37C in 5% CO2. For KB-8-5-11 cells, colchicine was added to the medium at a concentration of 100 ng/ml (after initial cell attachment). For the screen, assay medium was identical to culture medium except for KB-8-5-11, where colchicine was excluded from the medium. Briefly, 5 uL of cells at 1 x 10^5 cells/mL (500 cells/well) were dispensed into a 1536-well white solid-bottom tissue treated plate (Greiner Bio-One) using a Multidrop Combi dispenser.
2. Plates were incubated at 37C, 95% humidity, 5% CO2 for ~4 hours to allow for cell attachment.
3. Compounds and intraplate control (Bortezomib; final concentration range 228 pM - 7.5 uM) were transferred (16 nL) via pintool (Wako Automation), for a final concentration of 15.6 nM - 30.0 uM (most substances).
4. Plates were incubated for ~72 hours at 37C, 95% humidity, 5% CO2.
5. Plates were then dispensed with 2.5 uL of CellTiter-Glo.
6. The assay plates were centrifuged for 15 seconds at 1,000 RPM's.
7. The plates were incubated for 30-minute at room temperature.
8. […]
Turning to `O=c1cc(-c2ccc(O)cc2)oc2cc(O[C@H]3OC(CO)C(O)C(O)C3O)cc(O)c12` (stereo not given in full), the Potency result was “inactive”.

Turning to `COc1ccc(/C=C/c2cc(OC)cc(=O)o2)cc1`, the Potency entry was “inactive”.

As to `CCCCC[C@H](O)CC(=O)CCc1ccc(O)c(OC)c1`, the Potency result was “inactive”.

For `CC(C)=CCC[C@](C)(O[C@@H]1O[C@H](CO)[C@@H](O)[C@H](O)[C@H]1O)[C@H]1CC[C@]2(C)[C@@H]1[C@H](O)C[C@@H]1[C@@]3(C)CC[C@H](O)C(C)(C)[C@@H]3[C@@H](O[C@@H]3O[C@H](CO)[C@@H](O)[C@H](O)[C@H]3O[C@@H]3O[C@@H](C)[C@H](O)[C@@H](O)[C@H]3O)C[C@]12C`, the Potency result was “inactive”.

For `COc1cc2c(cc1O)CC1c3c(cc(O)c(OC)c3-2)CCN1C` (stereo not given), the Potency result is “inactive”.

As to `CC(=O)O[C@H]1[C@H](O[C@H]2CC[C@]34C[C@]35CC[C@]3(C)[C@@H]([C@@]6(C)CC[C@@H](C(C)(C)O)O6)[C@@H](O)C[C@@]3(C)[C@@H]5C[C@H](O[C@@H]3O[C@H](CO)[C@@H](O)[C@H](O)[C@H]3O)[C@H]4C2(C)C)OC[C@@H](O)[C@@H]1O`, the Potency result was “inactive”.

For the molecule `C=CCc1ccc(OC)c(OC)c1`, the Potency result was “inactive”.

Turning to `O=c1ccc2ccc(O)cc2o1`, the Potency entry was “inactive”.

Take `COC(=O)C1=CO[C@@H](C)[C@@H]2CN3CC[C@@]4(C(=O)Nc5ccccc54)[C@@H]3CC12` (stereo not given in full): the Potency entry is “inactive”.

With `CCCCCCCCCCCC(=O)O`, the Potency entry is “inactive”.

With `C=C[C@](C)(O)CCC=C(C)C`, the Potency result was “inactive”.

Consider `C=C[C@H]1CN2CCc3c([nH]c4ccccc34)[C@H]2C[C@@H]1/C(=C\OC)C(=O)OC`, for which the Potency was 22.4 µM (active).

On to `OCC1=C[C@@H](O)[C@@H]2C=CO[C@@H](OC3O[C@H](CO)[C@@H](O)[C@H](O)[C@H]3O)[C@H]12` (stereo not given in full), for which the Potency entry was “inactive”.

For the molecule `COc1cc(/C=C/c2ccccc2)oc(=O)c1`, the Potency result was “inactive”.

Turning to `CC(C)(O)[C@@H]1CC[C@](C)([C@@H]2[C@H](O)C[C@]3(C)C4C[C@@H](O[C@H]5O[C@@H](CO)[C@H](O)[C@@H](O)[C@@H]5O)C5C(C)(C)[C@H](O[C@H]6OC[C@H](O)[C@@H](O)[C@@H]6O)CC[C@]56CC46CC[C@@]23C)O1` (stereo not given in full), the Potency entry is “inactive”.

For `CC(C)=CCC[C@](C)(O[C@@H]1O[C@H](CO)[C@@H](O)[C@H](O)[C@H]1O)[C@H]1CC[C@]2(C)[C@@H]1[C@H](O)C[C@@H]1[C@@]3(C)CC[C@H](O)C(C)(C)[C@@H]3[C@@H](O[C@@H]3O[C@H](CO)[C@@H](O)[C@H](O)[C@H]3O)C[C@]12C`, the Potency entry was “inactive”.

In the case of `C=CCc1ccc2c(c1)OCO2`, the Potency entry was “inactive”.

Consider `Oc1cc(O)c2c(c1)OC(c1ccc(O)c(O)c1)C(O)C2` (stereo not given), for which the Potency result is “inactive”.

For `C=CC(C)(CCC=C(C)C)OC(C)=O` (stereo not given), the Potency result was “inactive”.

As to `COc1cc2c(cc1O)C[C@H]1c3c(cc(OC)c(O)c3-2)CCN1C`, the Potency result is “inactive”.

Turning to `CCCCCCCCCCCCCCCCCCCCCCCCCCCCCCO`, the activity change, negative = inhibition is 8.26% [at 3.26 µM] (inactive).

Consider `CN(CC(=O)O)C(=N)N`, for which the Potency entry was “inactive”.

Turning to `Cc1ncc(COP(=O)(O)O)c(C)c1O`, the Potency entry is “inactive”.

Take `O=C(/C=C/c1ccc(O)c(O)c1)OC1[C@H](O)CC(O)(C(=O)O)C[C@@H]1O` (stereo not given in full): the Potency result is “inactive”.

With `C=C1C[C@@]23CC[C@H]4[C@@](C)(CCC[C@@]4(C)C(=O)O[C@@H]4O[C@H](CO)[C@@H](O)[C@H](O)[C@H]4O)[C@@H]2CC[C@]1(O[C@@H]1O[C@H](CO)[C@@H](O)[C@H](O[C@@H]2O[C@H](CO)[C@@H](O)[C@H](O)[C@H]2O)[C@H]1O[C@@H]1O[C@@H](C)[C@H](O)[C@@H](O)[C@H]1O)C3`, the Potency entry was “inactive”.

Consider `CC12CC3(O)OC(O1)C1(COC(=O)c4ccc(O)cc4)C3CC21OC1OC(CO)C(O)C(O)C1O` (stereo not given), for which the Potency result is “inactive”.

In the case of `C=C1CC/C=C(/C)CC[C@@H]2[C@@H]1CC2(C)C`, the Potency entry was “inactive”.

As to `CC1=C(/C=C/C(C)=C/C=C/C(C)=C/C=C/C=C(C)/C=C/C=C(C)/C=C/C2=C(C)CCCC2(C)C)C(C)(C)CCC1`, the Potency entry was “inactive”.

`CC[C@H](CC[C@@H](C)[C@H]1CC[C@H]2[C@@H]3CC=C4C[C@@H](O)CC[C@]4(C)[C@H]3CC[C@]12C)C(C)C`: the Potency entry was “inactive”.

With `CC(C)=CCCC(C)=CCCC(C)=CCCC=C(C)CCC=C(C)CCC=C(C)C`, the Potency entry was “inactive”.

Regarding `CCCCCC/C=C\CCCCCCCC(=O)O`, the Potency entry was “inactive”.

In the case of `Oc1cc(O)c2c(c1)O[C@@H](c1cc(O)c(O)c(O)c1)[C@H](O)C2`, the Potency result was “inactive”.

`CC(C)=CCC[C@](C)(O[C@@H]1O[C@H](CO[C@@H]2O[C@H](CO)[C@@H](O)[C@H](O)[C@H]2O)[C@@H](O)[C@H](O)[C@H]1O)C1CC[C@]2(C)[C@@H]1[C@H](O)CC1[C@@]3(C)CC[C@H](O[C@@H]4O[C@H](CO)[C@@H](O)[C@H](O)[C@H]4O[C@@H]4O[C@H](CO)[C@@H](O)[C@H](O)[C@H]4O)C(C)(C)[C@@H]3CC[C@]12C` (stereo not given in full): the activity change, negative = inhibition was 14.6% [at 5.42 µM] (inactive).

On to `C[C@@H]1O[C@@H](OC[C@H]2OC(Oc3c(-c4ccc(O)c(O)c4)oc4cc(O)cc(O)c4c3=O)[C@H](O)[C@@H](O)[C@@H]2O)[C@H](O)[C@H](O)[C@H]1O` (stereo not given in full), for which the Potency result was “inactive”.

For the molecule `C=C1C[C@@]23CC[C@H]4[C@@](C)(CCC[C@@]4(C)C(=O)O[C@@H]4O[C@H](CO)[C@@H](O)[C@H](O)[C@H]4O[C@@H]4O[C@H](CO)[C@@H](O)[C@H](O)[C@H]4O)[C@@H]2CC[C@]1(O[C@@H]1O[C@H](CO)[C@@H](O)[C@H](O)[C@H]1O[C@@H]1O[C@H](CO)[C@@H](O)[C@H](O)[C@H]1O)C3`, the Potency entry was “inactive”.

As to `CC1(C)CC[C@]2(C(=O)O)CC[C@]3(C)C(=CCC4[C@@]5(C)CC[C@H](O)[C@@](C)(CO)C5CC[C@]43C)[C@H]2C1` (stereo not given in full), the Potency result was “inactive”.

Take `CC1=C2[C@H]([C@@H](C)CC[C@@H]2/C=C(\C)C(=O)O)[C@@H](O)C1`: the Potency result is “inactive”.

For the molecule `O=C(/C=C/c1ccc(O)c(O)c1)O[C@@H]1CC(C(=O)O)=C[C@@H](O)[C@H]1O`, the Potency entry was “inactive”.

Consider `O=C(O[C@@H]1Cc2c(O)cc(O)cc2O[C@H]1c1cc(O)c(O)c(O)c1)c1cc(O)c(O)c(O)c1`, for which the Potency result is “inactive”.

With `O=C(O[C@@H]1Cc2c(O)cc(O)cc2O[C@@H]1c1ccc(O)c(O)c1)c1cc(O)c(O)c(O)c1`, the Potency entry was “inactive”.
